The text below walks through data of PubChem BioAssay (NCI).

A short description of test [1]: NCI Yeast Anticancer Drug Screen. Data for the rad50 strain (AID 155).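 Also: 0% = growth of vehicle-only cultures of the same strain.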 The conditions noted are these: S. cerevisiae rad50 strain growth inhibition; at 50.0 µM; hits give high values. In outline:
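Inhibition values express reduced yeast growth in compound-treated cultures relative to vehicle-treated controls.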

Test [2] is described as follows: NCI Yeast Anticancer Drug Screen. Data for the mec2-1 strain (AID 157). The conditions noted are these: S. cerevisiae mec2-1 strain, at 50.0 µM, hits give high values. In outline:
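Using mec2-1 yeast: add compound, measure growth, express inhibition versus vehicle-treated cultures.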

The nature of test [3]: NCI Yeast Anticancer Drug Screen. Data for the sgs1 mgt1 strain (AID 161).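 Also: 0% = growth of cultures given vehicle only.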 The conditions noted are these: S. cerevisiae sgs1 mgt1 strain, at 50.0 µM, hits give high values. In outline: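 Growth of a repair-deficient yeast mutant was monitored after compound treatment and expressed as inhibition relative to vehicle-treated cultures.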
The nature of test [4]: NCI Yeast Anticancer Drug Screen. Data for the cln2 rad14 strain (AID 165).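 Also: 0% = growth equal to vehicle treated cultures.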 The conditions noted are these: S. cerevisiae cln2 rad14 strain, at 50.0 µM, hits give high values. In outline:
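Yeast strain cln2 rad14, bearing defects in cell cycle control and DNA repair, serves as the test system; values reflect growth inhibition compared with vehicle.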

Test [5] is described as follows: NCI Yeast Anticancer Drug Screen. Data for the mlh1 rad18 strain (AID 175). The conditions noted are these: S. cerevisiae mlh1 rad18 strain growth inhibition; at 50.0 µM; hits give high values. In outline: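 Steps: expose repair-defective yeast to compound; measure growth; express inhibition against vehicle-treated controls.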

About 79,000 compounds went through this panel and 15% of them were active in at least one assay; those are over-represented in the sample as a whole. Values without a mark were called inactive. Activity calls are given as the source filed them. Rule as the data show it: active = growth inhibition above about 70%; inactive = the rest. Where a SMILES comes first, the peptide text is derived from it. [ ]: non-standard residue; d: D form. The star is where a group is joined. NMeAc5c = CNC1(C(=O)O)CCCC1; Boc = CC(C)(C)OC(=O)*; OBn = c1ccc(CO*)cc1

For the molecule `CN(C(=O)C(Cc1ccccc1)NC(=O)OC(C)(C)C)C1(C(=O)NC(Cc2ccccc2)C(=O)OCc2ccccc2)CCCC1` (stereo not drawn) (Boc-Phe-[NMeAc5c]-Phe-OBn; configuration not given here), the growth inhibition is -3.35% in test [1]; 15.6% in test [2]; -4.5% in test [3]; 11.8% in test [4]; 13.6% in test [5].

As for `Cc1nnc(N/N=C/c2ccccc2)n1/N=C\c1ccccc1`, the growth inhibition in test [1] was 8.05%; in test [2], 17.1%; in test [3] it was -5.8%; in test [4], 10.2%; in test [5] it was -25.4%.

Turning to `c1cc(Cc2ccsc2)cs1`, the growth inhibition was -8.2% in test [1]; 4.1% in test [2]; -4.5% in test [3]; -7.1% in test [4]; -10.8% in test [5].

In the case of `CC(C)C(N)C(=O)NC(C(=O)O)C(C)C` (stereo not given), the growth inhibition is 12.8% in test [1]; -9.35% in test [2]; -4.3% in test [3]; -19.5% in test [4]; 19.3% in test [5].

Take `CC(C)=CCNc1ncnc2c1ncn2CCC(=O)OC(C)(C)C`: the growth inhibition in test [1] is -9.75%; in test [2], -3.2%; in test [3], -3.7%; in test [4] it was -15.9%; in test [5], 1.55%.

`Nc1cc2c3c(cccc3c1Br)C(=O)NC2=O`: the growth inhibition is 85.2% (active) in test [1]; 14.6% in test [2]; 35.5% in test [3]; 12.1% in test [4]; 15.8% in test [5].

In the case of `CC(=O)OC1CC1(Br)Br` (stereo not given), the growth inhibition in test [1] is 6.3%; in test [2], -15.8%; in test [3], 18.6%; in test [4], -37.8%; in test [5], 5.2%.

Turning to `CC(C)(C)c1ccc(-c2nc3ccc([N+](=O)[O-])cc3c(=O)o2)cc1`, the growth inhibition in test [1] is 12.1%; in test [2], 15.8%; in test [3], 35%; in test [4] it was -13.1%; in test [5], 33.5%.

As for `c1ccc(Cc2nnc(Cc3ccccc3)nn2)cc1`, the growth inhibition in test [1] was 10.8%; in test [2], 8.35%; in test [3], 2.7%; in test [4], 7.25%; in test [5] it was 7%.

As to `CC12CCC(=O)C=C1CCC1C2CCC2(C)C(C(=O)Cn3c(=O)cc[nH]c3=O)CCC12` (stereo not given), the growth inhibition in test [1] is 1.2%; in test [2] it was -3.7%; in test [3], -0.5%; in test [4], 15.8%; in test [5], 1.85%.

Take `CCOc1ccc(-c2nnc(Nc3ccc(S(=O)(=O)N4CCCCC4)cc3)s2)cc1`: the growth inhibition in test [1] is 10.3%; in test [2], 9.6%; in test [3] it was 13.7%; in test [4] it was -38%; in test [5], 16.7%.

`CCc1cc2c(c3c1CCCC3=O)CC1(Cc3ccc(C(=O)OC)cc3C1)C2` (stereo not given): the growth inhibition in test [1] was -8.05%; in test [2] it was -28.9%; in test [3] it was -7.6%; in test [4], -20.6%; in test [5], -39.7%.

As for `Cc1cn(CC(O)c2cc3ccccc3[nH]2)c(=O)[nH]c1=O` (stereo not given), the growth inhibition in test [1] is 9.7%; in test [2], 13.6%; in test [3] it was -0.1%; in test [4] it was 12.1%; in test [5], 7.15%.

As for `O=C1/C(=C\c2ccccc2)C2C3CCC(C3)C2/C1=C\c1ccccc1` (stereo not given), the growth inhibition in test [1] is -3.55%; in test [2], 0.55%; in test [3], 4.6%; in test [4], -63.8%; in test [5] it was -17.4%.

Turning to `CCN(CC)CCCNc1nc2ccccc2c2c1ncn2CC(C)C`, the growth inhibition was -51% in test [1]; 5.4% in test [2]; -20.8% in test [3]; 27.1% in test [4]; 6.35% in test [5].

Take `CN(C)C(=S)SCCC(=O)O`: the growth inhibition was 3.05% in test [1]; -4.3% in test [2]; 6.05% in test [3]; 8.5% in test [4]; -8.2% in test [5].

With `Cc1ccc(N=Nc2ccc(C)cc2NC(=O)Nc2cc(C)ccc2C)cc1`, the growth inhibition in test [1] was -3.7%; in test [2] it was 8.05%; in test [3], 27%; in test [4], -10.9%; in test [5], -10.4%.

In the case of `CN1CC[C@H]([C@@H](O)c2ccccc2)C1=O`, the growth inhibition in test [1] was 4.95%; in test [2] it was -7%; in test [3], -3.5%; in test [4], -34.4%; in test [5] it was 5.7%.

In the case of `Cc1ccc(Sc2cccc3c2C(=O)c2c(Sc4ccc(C)cc4)cccc2C3(Br)c2ccccc2)cc1`, the growth inhibition in test [1] is 13.9%; in test [2], -8.95%; in test [3] it was -2.95%; in test [4], -27.2%; in test [5], 0.1%.

Consider `C=C(C)c1ccc2c(c1)C(=O)C[C@@H]1[C@](C)(C#N)CCC[C@]21C`, for which the growth inhibition in test [1] was -19.9%; in test [2], -16.3%; in test [3], 32.2%; in test [4], -52%; in test [5] it was -33.9%.

`CCCCCCCCCCCCCC/C(C(=O)OC)=C(/O)C(=O)OCC`: the growth inhibition in test [1] was -40.4%; in test [2] it was -30.4%; in test [3], -27.6%; in test [4] it was -17.2%; in test [5], -19.9%.

For `Cc1ccc(C)c2c(Cl)c3c(C)ccc(C)c3nc12`, the growth inhibition was -8.45% in test [1]; -4.65% in test [2]; 0.3% in test [3]; -29.4% in test [4]; 7.25% in test [5].

In the case of `c1ccc(CN[C@]23C4C5CC6C7C5C2C7[C@@](NCc2ccccc2)(C64)N3Cc2ccccc2)cc1` (stereo not given in full), the growth inhibition in test [1] is 2.7%; in test [2], -1.05%; in test [3], -11.8%; in test [4], -37.4%; in test [5] it was 5.25%.

As to `CC(=O)Nc1ccccc1Cc1nc2ccccc2c(=O)[nH]1`, the growth inhibition in test [1] was 15.7%; in test [2], 12.6%; in test [3] it was 25.1%; in test [4] it was 7.9%; in test [5] it was 16.8%.

Consider `COC(=O)CC[N+]1=CCC(c2ccccc2)(c2ccccc2)O1`, for which the growth inhibition in test [1] was -9.55%; in test [2], -24.9%; in test [3], -20.8%; in test [4], 5.8%; in test [5] it was -7.65%.

As for `CN(C)Cc1cc(C(=O)c2ccccc2)c(O)cc1O`, the growth inhibition was -38.4% in test [1]; -4.05% in test [2]; -0.9% in test [3]; -23.6% in test [4]; 13.2% in test [5].

Take `CCCCOB(OCCCC)Oc1c(C(C)(C)C)cc(C)cc1C(C)(C)C`: the growth inhibition is 1.5% in test [1]; -14.2% in test [2]; -2.55% in test [3]; 15.5% in test [4]; -3% in test [5].

Turning to `Cc1cc(Cl)ccc1C(=O)O`, the growth inhibition was -0.9% in test [1]; 9.7% in test [2]; 13.3% in test [3]; 1.35% in test [4]; 20.2% in test [5].

As to `C(=Nc1ccc2c(c1)Cc1ccccc1-2)c1ccc2c(c1)OCO2`, the growth inhibition in test [1] is 8.75%; in test [2], -10.1%; in test [3] it was 9.75%; in test [4] it was -2.1%; in test [5] it was 15.4%.

For `CCCCCCCCCC(=O)OCCCC(CCCOC(=O)CCCCCCCCC)OC(=O)CCCCCCCCC`, the growth inhibition in test [1] is -19.9%; in test [2], -6.85%; in test [3], -6.25%; in test [4], -23.9%; in test [5], -26.6%.

On to `Cc1cccc(NC(=O)CCCCCCCCC(=O)Nc2cccc(C)c2C)c1C`, for which the growth inhibition was -4.8% in test [1]; 0.7% in test [2]; -2.3% in test [3]; -41.4% in test [4]; 12.2% in test [5].

`CCCC(O)CO` (stereo not given): the growth inhibition in test [1] is 5.55%; in test [2], 1.9%; in test [3], 0.15%; in test [4], -0.6%; in test [5], 40.2%.

Regarding `COc1ccc(C2=C(C#N)C(=C(C#N)C#N)NC(N)=C2C#N)cc1`, the growth inhibition in test [1] was -11.1%; in test [2], -1.25%; in test [3] it was -21.8%; in test [4], -4.75%; in test [5] it was -17.4%.

For the molecule `Clc1cnc(/N=C/c2ccc(/C=N/c3ncc(Cl)cc3Cl)cc2)c(Cl)c1`, the growth inhibition in test [1] is 13%; in test [2] it was -21.8%; in test [3], 6.05%; in test [4] it was 10%; in test [5], 16.4%.

In the case of `CCOC(=O)CC(C)C(C(=O)OCC)C(=O)OCC` (stereo not given), the growth inhibition is 1.05% in test [1]; 6.15% in test [2]; -9.15% in test [3]; 4.15% in test [4]; 14% in test [5].

Turning to `COC(=O)c1c(C(=O)OC)c2ccccn2c1-c1cc(OC)c(Br)c(=O)o1`, the growth inhibition in test [1] was -0.2%; in test [2], -17.8%; in test [3] it was -7.6%; in test [4], -18.9%; in test [5], -105%.

With `CS(=O)CC(=N\N)/C(CS(C)=O)=N/N` (stereo not given), the growth inhibition in test [1] was -60%; in test [2], -20.8%; in test [3], -19.7%; in test [4] it was -21.4%; in test [5] it was -5.75%.

For `CC12CCC(CC1)C2(C)C`, the growth inhibition in test [1] was 5.6%; in test [2] it was 0.3%; in test [3], 0.15%; in test [4], -4.8%; in test [5], -1.6%.

In the case of `CCOC(=O)c1c(NCCO)c(-c2ccccc2)c(=O)n2c1[nH]c1ccccc12`, the growth inhibition was 2.1% in test [1]; 6.6% in test [2]; 4.8% in test [3]; -1% in test [4]; 14.9% in test [5].

Consider `NC(=O)c1c[n+]([O-])ccc1[N+](=O)[O-]`, for which the growth inhibition in test [1] was 40.1%; in test [2], 5.3%; in test [3] it was 34.8%; in test [4], 28.1%; in test [5], 18.2%.
